Results on ten compounds are retold here after PubChem BioAssay (NCI).

The panel holds about 79,000 compounds, 15% with a hit somewhere; the sample as a whole holds those more often. Values without a mark were called inactive. Activity calls are given as the source filed them. Cut-off read from the data, not from the text of the source: active = growth inhibition above about 70%; inactive = the rest.

Assay [1] is described as follows: NCI Yeast Anticancer Drug Screen. Data for the rad50 strain (AID 155).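 Note: 0% = growth of vehicle-only cultures of the same strain.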 To be noted: S. cerevisiae rad50 strain growth inhibition, active compounds read high. Summed up: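 Cells are treated with compound, grown, and their growth is then scored against vehicle-only cultures of the same repair-deficient yeast strain.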
The nature of assay [2]: NCI Yeast Anticancer Drug Screen. Data for the mec2-1 strain (AID 157). To be noted: S. cerevisiae mec2-1 strain, active compounds read high. Summed up: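 Test agents were screened against the mec2-1 yeast strain, with defined DNA repair or cell cycle alteration. Growth was scored as inhibition against vehicle-only controls.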
Assay [3] is described as follows: NCI Yeast Anticancer Drug Screen. Data for the sgs1 mgt1 strain (AID 161).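 Note: 0% = growth of cultures given vehicle only.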 To be noted: S. cerevisiae sgs1 mgt1 strain, active compounds read high. In outline: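 Mutant yeast exposed to compound; growth scored against vehicle-only wells.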
A short description of assay [4]: NCI Yeast Anticancer Drug Screen. Data for the cln2 rad14 strain (AID 165).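 Note: 0% = growth equal to vehicle treated cultures.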 To be noted: S. cerevisiae cln2 rad14 strain, active compounds read high. In outline: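 Growth of compound-exposed yeast (cln2 rad14 genotype) measured and expressed as inhibition relative to vehicle.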
A short description of assay [5]: NCI Yeast Anticancer Drug Screen. Data for the bub3 strain (AID 167). To be noted: S. cerevisiae bub3 mutant strain, active compounds read high. Summed up: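 Part of a panel of yeast mutants defective in DNA damage repair or cell cycle regulation. Each strain is grown with compound, and inhibition is calculated relative to solvent-treated cultures.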
Assay [6] can be described thus: NCI Yeast Anticancer Drug Screen. Data for the mlh1 rad18 strain (AID 175). To be noted: S. cerevisiae mlh1 rad18 strain growth inhibition, active compounds read high. Summed up:
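In this whole-cell yeast screen, a strain with altered DNA damage repair is challenged with compound, and its growth is measured against matched vehicle-treated controls.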

Setting [7] is: at 5.0 µM (retest, dose inferred, filed as 0.5).
[8] abbreviates: at 50.0 µM (retest, dose inferred, filed as 5.0).

For the compound `CCCCN(C)C(=S)N/N=C(\C)c1ccccn1`, the growth inhibition in assay [1] (setting [7]) was 56%; in assay [1] (setting [8]), 99% (active); in assay [1] (at 50.0 µM), 99.5% (active); in assay [2] (setting [7]), 73% (active); in assay [2] (setting [8]), 100% (active); in assay [2] (at 50.0 µM), 99.8% (active). Also, the growth inhibition in assay [3] (setting [7]) is 97% (active); in assay [3] (setting [8]), 99% (active); in assay [3] (at 50.0 µM), 99.7% (active); in assay [4] (setting [7]), 95% (active); in assay [4] (setting [8]), 98% (active); in assay [4] (at 50.0 µM), 99.5% (active). The growth inhibition is 92% (active) in assay [5] (setting [7]); 99% (active) in assay [5] (setting [8]); 99.5% (active) in assay [5] (at 50.0 µM); 98% (active) in assay [6] (setting [7]); 99% (active) in assay [6] (setting [8]); 99.7% (active) in assay [6] (at 50.0 µM).
Take `O=C1NOCC1N=Cc1cc(Cl)ccc1O` (stereo not given): the growth inhibition in assay [1] (setting [7]) is 9%; in assay [1] (setting [8]), 65%; in assay [1] (at 50.0 µM) it was 75.8% (active); in assay [2] (setting [7]), 3%; in assay [2] (setting [8]) it was 30%; in assay [2] (at 50.0 µM) it was 16.9%. Moreover, the growth inhibition is -7% in assay [3] (setting [7]); 35% in assay [3] (setting [8]); 26.9% in assay [3] (at 50.0 µM); 0% in assay [4] (setting [7]); 38% in assay [4] (setting [8]); 23.4% in assay [4] (at 50.0 µM). The growth inhibition was 6% in assay [5] (setting [7]); 61% in assay [5] (setting [8]); 58.9% in assay [5] (at 50.0 µM); 9% in assay [6] (setting [7]); 78% (active) in assay [6] (setting [8]); 84% (active) in assay [6] (at 50.0 µM).
As to `CN(C)C(=O)SC1=C(c2c(Cl)cccc2Cl)C(=O)c2ccccc21`, the growth inhibition in assay [1] (setting [7]) is 41%; in assay [1] (setting [8]), 74% (active); in assay [1] (at 50.0 µM), 66.3%; in assay [2] (setting [7]), 32%; in assay [2] (setting [8]) it was 69%; in assay [2] (at 50.0 µM) it was 74.5% (active). Besides, the growth inhibition in assay [3] (setting [7]) was 53%; in assay [3] (setting [8]), 80% (active); in assay [3] (at 50.0 µM) it was 89.7% (active); in assay [4] (setting [7]) it was 33%; in assay [4] (setting [8]) it was 61%; in assay [4] (at 50.0 µM), 87.8% (active). Further, the growth inhibition was 32% in assay [5] (setting [7]); 71% (active) in assay [5] (setting [8]); 85.9% (active) in assay [5] (at 50.0 µM); 82% (active) in assay [6] (setting [7]); 93% (active) in assay [6] (setting [8]); 82.8% (active) in assay [6] (at 50.0 µM).
For `O=[N+]([O-])c1ccc(-n2ncc3cccnc32)c([N+](=O)[O-])c1`, the growth inhibition in assay [1] (setting [7]) is 1%; in assay [1] (setting [8]), 99% (active); in assay [1] (at 50.0 µM), 99% (active); in assay [2] (setting [7]), -12%; in assay [2] (setting [8]), 99% (active); in assay [2] (at 50.0 µM), 93.6% (active). Besides, the growth inhibition is 2% in assay [3] (setting [7]); 100% (active) in assay [3] (setting [8]); 99.3% (active) in assay [3] (at 50.0 µM); -1% in assay [4] (setting [7]); 98% (active) in assay [4] (setting [8]); 46.9% in assay [4] (at 50.0 µM). Further, the growth inhibition is 33% in assay [5] (setting [7]); 99% (active) in assay [5] (setting [8]); 92% (active) in assay [5] (at 50.0 µM); 26% in assay [6] (setting [7]); 100% (active) in assay [6] (setting [8]); 99.5% (active) in assay [6] (at 50.0 µM).
Consider `C/C(=N\NC(=S)N(C)CCN(C)C(=S)N/N=C(\C)c1ccccn1)c1ccccn1`, for which the growth inhibition was -8% in assay [1] (setting [7]); 99% (active) in assay [1] (setting [8]); 97.5% (active) in assay [1] (at 50.0 µM); -5% in assay [2] (setting [7]); 99% (active) in assay [2] (setting [8]); 97.2% (active) in assay [2] (at 50.0 µM). The growth inhibition in assay [3] (setting [7]) is -3%; in assay [3] (setting [8]) it was 99% (active); in assay [3] (at 50.0 µM) it was 97.8% (active); in assay [4] (setting [7]) it was 4%; in assay [4] (setting [8]) it was 99% (active); in assay [4] (at 50.0 µM), 95.8% (active). The growth inhibition in assay [5] (setting [7]) is -10%; in assay [5] (setting [8]) it was 99% (active); in assay [5] (at 50.0 µM), 97% (active); in assay [6] (setting [7]) it was 20%; in assay [6] (setting [8]), 99% (active); in assay [6] (at 50.0 µM), 96.7% (active).
With `O=CNNC(=O)Nc1ccc(Cl)cc1`, the growth inhibition is 19% in assay [1] (setting [7]); 25% in assay [1] (setting [8]); -1.5% in assay [1] (at 50.0 µM); 10% in assay [2] (setting [7]); 14% in assay [2] (setting [8]); -3.75% in assay [2] (at 50.0 µM). Besides, the growth inhibition in assay [3] (setting [7]) is 20%; in assay [3] (setting [8]), 11%; in assay [3] (at 50.0 µM) it was -8.8%; in assay [4] (setting [7]) it was 32%; in assay [4] (setting [8]), 19%; in assay [4] (at 50.0 µM), 22.1%. The growth inhibition in assay [5] (setting [7]) is 4%; in assay [5] (setting [8]), 0%; in assay [5] (at 50.0 µM), 14.6%; in assay [6] (setting [7]), 20%; in assay [6] (setting [8]), 21%; in assay [6] (at 50.0 µM), 7.2%.
For `C=C1C[C@@]2(OC)OCC[C@H]3C(C)=CCC(C1=O)[C@]32C(=O)OC` (stereo not given in full), the growth inhibition in assay [1] (setting [7]) is 12%; in assay [1] (setting [8]) it was 96% (active); in assay [1] (at 50.0 µM), 98.5% (active); in assay [2] (setting [7]), 15%; in assay [2] (setting [8]), 98% (active); in assay [2] (at 50.0 µM), 92.7% (active). For the same compound, the growth inhibition was 15% in assay [3] (setting [7]); 98% (active) in assay [3] (setting [8]); 99.1% (active) in assay [3] (at 50.0 µM); 6% in assay [4] (setting [7]); 93% (active) in assay [4] (setting [8]); 96.8% (active) in assay [4] (at 50.0 µM). In addition, the growth inhibition in assay [5] (setting [7]) was -5%; in assay [5] (setting [8]), 98% (active); in assay [5] (at 50.0 µM), 98.7% (active); in assay [6] (setting [7]), 4%; in assay [6] (setting [8]) it was 97% (active); in assay [6] (at 50.0 µM), 99% (active).
Turning to `CCCCCCN(CCCCCC)CCC(=O)c1ccc2cc(Br)c3ccccc3c2c1`, the growth inhibition was 26% in assay [1] (setting [7]); 85% (active) in assay [1] (setting [8]); 98.6% (active) in assay [1] (at 50.0 µM); 38% in assay [2] (setting [7]); 95% (active) in assay [2] (setting [8]); 98.6% (active) in assay [2] (at 50.0 µM). In addition, the growth inhibition in assay [3] (setting [7]) was 75% (active); in assay [3] (setting [8]), 94% (active); in assay [3] (at 50.0 µM), 97.9% (active); in assay [4] (setting [7]) it was 8%; in assay [4] (setting [8]) it was 87% (active); in assay [4] (at 50.0 µM) it was 96.8% (active). For the same compound, the growth inhibition in assay [5] (setting [7]) was 20%; in assay [5] (setting [8]), 92% (active); in assay [5] (at 50.0 µM) it was 98.6% (active); in assay [6] (setting [7]), 43%; in assay [6] (setting [8]), 84% (active); in assay [6] (at 50.0 µM) it was 97.7% (active).
On to `Cc1nc2c(=O)[nH]c3ccc(Cl)cc3c2o1`, for which the growth inhibition was 3% in assay [1] (setting [7]); 60% in assay [1] (setting [8]); 42.5% in assay [1] (at 50.0 µM); 3% in assay [2] (setting [7]); 59% in assay [2] (setting [8]); 38.1% in assay [2] (at 50.0 µM). The growth inhibition is 9% in assay [3] (setting [7]); 90% (active) in assay [3] (setting [8]); 40.7% in assay [3] (at 50.0 µM); 7% in assay [4] (setting [7]); 12% in assay [4] (setting [8]); 77.3% (active) in assay [4] (at 50.0 µM). In addition, the growth inhibition in assay [5] (setting [7]) was 6%; in assay [5] (setting [8]), 75% (active); in assay [5] (at 50.0 µM) it was 60.2%; in assay [6] (setting [7]) it was 8%; in assay [6] (setting [8]) it was 89% (active); in assay [6] (at 50.0 µM), 46.2%.
`CCOC(=O)C(CO)c1nc2c([nH]c1=O)c(=O)n(C)c(=O)n2C` (stereo not given): the growth inhibition is 5% in assay [1] (setting [7]); 18% in assay [1] (setting [8]); 29.9% in assay [1] (at 50.0 µM); 14% in assay [2] (setting [7]); 17% in assay [2] (setting [8]); 43.5% in assay [2] (at 50.0 µM). In addition, the growth inhibition in assay [3] (setting [7]) is 33%; in assay [3] (setting [8]), 60%; in assay [3] (at 50.0 µM) it was 50.5%; in assay [4] (setting [7]), -4%; in assay [4] (setting [8]), 5%; in assay [4] (at 50.0 µM), -2.95%. For the same compound, the growth inhibition is 6% in assay [5] (setting [7]); 39% in assay [5] (setting [8]); 52.9% in assay [5] (at 50.0 µM); 17% in assay [6] (setting [7]); 18% in assay [6] (setting [8]); 83.5% (active) in assay [6] (at 50.0 µM).
